Experimental findings from PMC11006913 are described below.

What all share (experiment): PBM; 200 nM protein, PBS
Holding throughout (details): dsDNA, one strand shown

Test [1] addresses HESX1 (Homo sapiens, UniProt Q9UBX0 95-180, R165K).
Test [2] addresses SHOX (Homo sapiens, UniProt O15266 103-189).
The target in test [3] is ALX4 (Homo sapiens, UniProt Q9H161 200-286, Q225E).
Test [4] deals with HESX1 (Homo sapiens, UniProt Q9UBX0 95-180).
The target in test [5] is MSX2 (Homo sapiens, UniProt P35548 130-214, R199I).
Chain of MSX2 (P35548 130-214 R199I): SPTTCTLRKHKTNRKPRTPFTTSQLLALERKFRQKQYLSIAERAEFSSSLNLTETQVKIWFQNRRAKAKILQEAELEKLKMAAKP
For test [6], the target named is ALX1 (Homo sapiens, UniProt Q15699 118-204, L144V).
Chain of ALX1 (Homo sapiens, UniProt Q15699 118-204, L144V) (Q15699 118-204 L144V): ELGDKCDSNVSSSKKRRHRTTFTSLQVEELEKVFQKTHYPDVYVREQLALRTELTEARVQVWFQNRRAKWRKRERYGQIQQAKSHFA
In test [7] the target is ALX3 (Homo sapiens, UniProt O95076 139-225, N203Q).
Chain of ALX3 (Homo sapiens, UniProt O95076 139-225, N203Q) (O95076 139-225 N203Q): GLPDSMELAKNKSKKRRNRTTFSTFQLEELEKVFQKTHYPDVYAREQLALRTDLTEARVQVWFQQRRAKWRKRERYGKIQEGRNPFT
Test [8] has as its target SHOX (Homo sapiens, UniProt O15266 103-189, R173C).
In test [9] the target is ALX1 (Homo sapiens, UniProt Q15699 118-204, L144R).
Chain of ALX1 (Homo sapiens, UniProt Q15699 118-204, L144R) (Q15699 118-204 L144R): as the sequence (Q15699 118-204 L144V) above, with V27R counted along it
The target in test [10] is ALX3 (Homo sapiens, UniProt O95076 139-225).
Chain of ALX3 (Homo sapiens, UniProt O95076 139-225) (O95076 139-225): as the sequence (O95076 139-225 N203Q) above, with Q65N counted along it
Test [11] addresses PROP1 (Homo sapiens, UniProt O75360 56-141).
Test [12] has as its target HESX1 (Homo sapiens, UniProt Q9UBX0 95-180, R109Q).
Test [13] deals with PROP1 (Homo sapiens, UniProt O75360 56-141, R99H).
Chain of PROP1 (Homo sapiens, UniProt O75360 56-141, R99H) (O75360 56-141 R99H): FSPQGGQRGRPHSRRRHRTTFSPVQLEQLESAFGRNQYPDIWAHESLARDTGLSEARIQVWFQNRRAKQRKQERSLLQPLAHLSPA
For test [14], the target named is ALX3 (Homo sapiens, UniProt O95076 139-225, L168Q).
Chain of ALX3 (Homo sapiens, UniProt O95076 139-225, L168Q) (O95076 139-225 L168Q): as the sequence (O95076 139-225 N203Q) above, with L30Q, Q65N counted along it
For test [15], the target named is HESX1 (Homo sapiens, UniProt Q9UBX0 95-180, P111T).
Chain of HESX1 (Homo sapiens, UniProt Q9UBX0 95-180, P111T) (Q9UBX0 95-180 P111T): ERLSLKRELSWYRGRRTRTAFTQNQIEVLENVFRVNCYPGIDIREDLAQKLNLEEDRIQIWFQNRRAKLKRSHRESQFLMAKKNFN
Test [16] has as its target ALX3 (Homo sapiens, UniProt O95076 139-225, L168V).
Test [17] has as its target PROP1 (Homo sapiens, UniProt O75360 56-141, F88S).
Test [18] concerns the target HESX1 (Homo sapiens, UniProt Q9UBX0 95-180, F115L).
The target of test [19] is ALX1 (Homo sapiens, UniProt Q15699 118-204).
Chain of ALX1 (Homo sapiens, UniProt Q15699 118-204) (Q15699 118-204): as the sequence (Q15699 118-204 L144V) above, with V27L counted along it
Test [20] has as its target ALX3 (Homo sapiens, UniProt O95076 139-225, N203S).

Chain of ALX4 (Q9H161 200-286 Q225E): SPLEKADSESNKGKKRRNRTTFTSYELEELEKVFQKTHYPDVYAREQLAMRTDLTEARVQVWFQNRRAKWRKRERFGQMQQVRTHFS
Chain of SHOX (Homo sapiens, UniProt O15266 103-189, R173C) (O15266 103-189 R173C): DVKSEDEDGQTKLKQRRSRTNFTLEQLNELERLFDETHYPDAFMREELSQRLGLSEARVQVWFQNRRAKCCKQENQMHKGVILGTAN
Chain of SHOX (Homo sapiens, UniProt O15266 103-189) (O15266 103-189): as the sequence (O15266 103-189 R173C) above, with C71R counted along it
Chain of PROP1 (Homo sapiens, UniProt O75360 56-141) (O75360 56-141): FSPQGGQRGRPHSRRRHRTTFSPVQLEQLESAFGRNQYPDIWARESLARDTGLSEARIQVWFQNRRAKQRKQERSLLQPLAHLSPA
Chain of PROP1 (Homo sapiens, UniProt O75360 56-141, F88S) (O75360 56-141 F88S): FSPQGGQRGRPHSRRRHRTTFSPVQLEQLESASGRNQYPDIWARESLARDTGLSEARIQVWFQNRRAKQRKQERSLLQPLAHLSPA
Chain of ALX3 (Homo sapiens, UniProt O95076 139-225, L168V) (O95076 139-225 L168V): as the sequence (O95076 139-225 N203Q) above, with L30V, Q65N counted along it
Chain of HESX1 (Homo sapiens, UniProt Q9UBX0 95-180, R165K) (Q9UBX0 95-180 R165K): as the sequence (Q9UBX0 95-180 P111T) above, with T17P, R71K counted along it
Chain of HESX1 (Homo sapiens, UniProt Q9UBX0 95-180, R109Q) (Q9UBX0 95-180 R109Q): as the sequence (Q9UBX0 95-180 P111T) above, with R15Q, T17P counted along it
Chain of HESX1 (Homo sapiens, UniProt Q9UBX0 95-180, F115L) (Q9UBX0 95-180 F115L): as the sequence (Q9UBX0 95-180 P111T) above, with T17P, F21L counted along it
Chain of HESX1 (Homo sapiens, UniProt Q9UBX0 95-180) (Q9UBX0 95-180): as the sequence (Q9UBX0 95-180 P111T) above, with T17P counted along it
Chain of ALX3 (Homo sapiens, UniProt O95076 139-225, N203S) (O95076 139-225 N203S): as the sequence (O95076 139-225 N203Q) above, with Q65S counted along it

Take TAATTACA: the binding signal is 12.5 upbm affinity estimate (log intensity, higher = more binding, comparable within an allelic series) in [1]; 12.1 upbm affinity estimate (log intensity, higher = more binding, comparable within an allelic series) in test [2]; 13.5 upbm affinity estimate (log intensity, higher = more binding, comparable within an allelic series) in [3]; 12.6 upbm affinity estimate (log intensity, higher = more binding, comparable within an allelic series) in test [4]; 13.1 upbm affinity estimate (log intensity, higher = more binding, comparable within an allelic series) in test [5]; 11.9 upbm affinity estimate (log intensity, higher = more binding, comparable within an allelic series) in [6]. In addition, the binding signal is 8.51 upbm affinity estimate (log intensity, higher = more binding, comparable within an allelic series) in [7]; 9.87 upbm affinity estimate (log intensity, higher = more binding, comparable within an allelic series) in [8]; 11.5 upbm affinity estimate (log intensity, higher = more binding, comparable within an allelic series) in [9]; 12.7 upbm affinity estimate (log intensity, higher = more binding, comparable within an allelic series) in [10]; 11.8 upbm affinity estimate (log intensity, higher = more binding, comparable within an allelic series) in test [11]; 9.27 upbm affinity estimate (log intensity, higher = more binding, comparable within an allelic series) in test [12]. Further, the binding signal was 11.5 upbm affinity estimate (log intensity, higher = more binding, comparable within an allelic series) in test [13]; 10.8 upbm affinity estimate (log intensity, higher = more binding, comparable within an allelic series) in test [14]; 11.1 upbm affinity estimate (log intensity, higher = more binding, comparable within an allelic series) in test [15]; 10.3 upbm affinity estimate (log intensity, higher = more binding, comparable within an allelic series) in [16]; 7.98 upbm affinity estimate (log intensity, higher = more binding, comparable within an allelic series) in test [17]; 7.89 upbm affinity estimate (log intensity, higher = more binding, comparable within an allelic series) in test [18]. The binding signal is 12.5 upbm affinity estimate (log intensity, higher = more binding, comparable within an allelic series) in test [19] and 8.62 upbm affinity estimate (log intensity, higher = more binding, comparable within an allelic series) in test [20].

As to ATAATTAC, the binding signal was 12.6 upbm affinity estimate (log intensity, higher = more binding, comparable within an allelic series) in [1]; 12 upbm affinity estimate (log intensity, higher = more binding, comparable within an allelic series) in [2]; 13.4 upbm affinity estimate (log intensity, higher = more binding, comparable within an allelic series) in test [3]; 12.6 upbm affinity estimate (log intensity, higher = more binding, comparable within an allelic series) in test [4]; 13.1 upbm affinity estimate (log intensity, higher = more binding, comparable within an allelic series) in [5]; 11.8 upbm affinity estimate (log intensity, higher = more binding, comparable within an allelic series) in test [6]. For the same sequence, the binding signal was 8.56 upbm affinity estimate (log intensity, higher = more binding, comparable within an allelic series) in test [7]; 9.76 upbm affinity estimate (log intensity, higher = more binding, comparable within an allelic series) in [8]; 11.5 upbm affinity estimate (log intensity, higher = more binding, comparable within an allelic series) in test [9]; 12.5 upbm affinity estimate (log intensity, higher = more binding, comparable within an allelic series) in test [10]; 11.6 upbm affinity estimate (log intensity, higher = more binding, comparable within an allelic series) in test [11]; 9.02 upbm affinity estimate (log intensity, higher = more binding, comparable within an allelic series) in [12]. The binding signal in [13] was 11.4 upbm affinity estimate (log intensity, higher = more binding, comparable within an allelic series); in test [14], 10.7 upbm affinity estimate (log intensity, higher = more binding, comparable within an allelic series); in [15], 11.1 upbm affinity estimate (log intensity, higher = more binding, comparable within an allelic series); in test [16], 10.3 upbm affinity estimate (log intensity, higher = more binding, comparable within an allelic series); in test [17], 7.95 upbm affinity estimate (log intensity, higher = more binding, comparable within an allelic series); in test [18], 7.97 upbm affinity estimate (log intensity, higher = more binding, comparable within an allelic series). Moreover, the binding signal in test [19] is 12.5 upbm affinity estimate (log intensity, higher = more binding, comparable within an allelic series); in test [20] it was 8.66 upbm affinity estimate (log intensity, higher = more binding, comparable within an allelic series).

On to ATAATTAA, for which the binding signal in [1] is 13.5 upbm affinity estimate (log intensity, higher = more binding, comparable within an allelic series); in test [2], 12.7 upbm affinity estimate (log intensity, higher = more binding, comparable within an allelic series); in test [3] it was 14.2 upbm affinity estimate (log intensity, higher = more binding, comparable within an allelic series); in test [4], 13.3 upbm affinity estimate (log intensity, higher = more binding, comparable within an allelic series); in test [5] it was 13 upbm affinity estimate (log intensity, higher = more binding, comparable within an allelic series); in test [6], 12.3 upbm affinity estimate (log intensity, higher = more binding, comparable within an allelic series). Moreover, the binding signal in test [7] is 8.66 upbm affinity estimate (log intensity, higher = more binding, comparable within an allelic series); in test [8], 10.3 upbm affinity estimate (log intensity, higher = more binding, comparable within an allelic series); in test [9], 11.9 upbm affinity estimate (log intensity, higher = more binding, comparable within an allelic series); in test [10] it was 12.9 upbm affinity estimate (log intensity, higher = more binding, comparable within an allelic series); in [11], 11.9 upbm affinity estimate (log intensity, higher = more binding, comparable within an allelic series); in test [12], 9.82 upbm affinity estimate (log intensity, higher = more binding, comparable within an allelic series). Also, the binding signal is 11.9 upbm affinity estimate (log intensity, higher = more binding, comparable within an allelic series) in test [13]; 11.2 upbm affinity estimate (log intensity, higher = more binding, comparable within an allelic series) in test [14]; 12 upbm affinity estimate (log intensity, higher = more binding, comparable within an allelic series) in [15]; 10.9 upbm affinity estimate (log intensity, higher = more binding, comparable within an allelic series) in test [16]; 8.13 upbm affinity estimate (log intensity, higher = more binding, comparable within an allelic series) in test [17]; 8.29 upbm affinity estimate (log intensity, higher = more binding, comparable within an allelic series) in [18]. In addition, the binding signal is 12.8 upbm affinity estimate (log intensity, higher = more binding, comparable within an allelic series) in test [19] and 8.77 upbm affinity estimate (log intensity, higher = more binding, comparable within an allelic series) in test [20].

Regarding GATAATTA, the binding signal is 13.6 upbm affinity estimate (log intensity, higher = more binding, comparable within an allelic series) in [1]; 12.6 upbm affinity estimate (log intensity, higher = more binding, comparable within an allelic series) in [2]; 14.1 upbm affinity estimate (log intensity, higher = more binding, comparable within an allelic series) in test [3]; 13.4 upbm affinity estimate (log intensity, higher = more binding, comparable within an allelic series) in [4]; 13.3 upbm affinity estimate (log intensity, higher = more binding, comparable within an allelic series) in test [5]; 12.3 upbm affinity estimate (log intensity, higher = more binding, comparable within an allelic series) in test [6]. Besides, the binding signal in test [7] was 8.59 upbm affinity estimate (log intensity, higher = more binding, comparable within an allelic series); in test [8], 10.1 upbm affinity estimate (log intensity, higher = more binding, comparable within an allelic series); in [9], 11.8 upbm affinity estimate (log intensity, higher = more binding, comparable within an allelic series); in test [10], 12.9 upbm affinity estimate (log intensity, higher = more binding, comparable within an allelic series); in test [11], 12 upbm affinity estimate (log intensity, higher = more binding, comparable within an allelic series); in [12], 9.64 upbm affinity estimate (log intensity, higher = more binding, comparable within an allelic series). In addition, the binding signal in test [13] was 12 upbm affinity estimate (log intensity, higher = more binding, comparable within an allelic series); in [14], 11.2 upbm affinity estimate (log intensity, higher = more binding, comparable within an allelic series); in test [15], 11.9 upbm affinity estimate (log intensity, higher = more binding, comparable within an allelic series); in test [16] it was 10.8 upbm affinity estimate (log intensity, higher = more binding, comparable within an allelic series); in test [17], 7.94 upbm affinity estimate (log intensity, higher = more binding, comparable within an allelic series); in test [18], 8.2 upbm affinity estimate (log intensity, higher = more binding, comparable within an allelic series). Further, the binding signal in test [19] is 12.8 upbm affinity estimate (log intensity, higher = more binding, comparable within an allelic series); in test [20], 8.72 upbm affinity estimate (log intensity, higher = more binding, comparable within an allelic series).
